In the library only some 7.3% were active in any assay of this set; here they are far more common.
Vaccinia Venus – vaccinia inhibition (Venus reporter). Vaccinia virus Venus reporter expression, fluorescence. 330,000 compounds, 0.46% hits. Potency, µM (highest dose often 36.5 µM), actives largely listed as inhibitors; calls by dose curve; tested in A549 cells; further: nearly all actives have a fitted effect of over 30% in size
VACV mCherry inh – vaccinia inhibition (mCherry reporter); Potency, µM (highest dose often 36.5 µM), actives largely listed as inhibitors; 310,000 compounds, 0.63% hits; Vaccinia virus mCherry reporter infection, fluorescence; AID 720579; calls by dose curve; tested in A549 cells; further: nearly all actives have a fitted effect of over 35% in size
FMDV antiviral – antivirals against foot and mouth disease virus; FMDV antiviral cell-based qHTS; Potency, µM (highest dose often 57.9 µM), most hits filed as inhibitors; 410,000 compounds, 1.2% hits; calls by dose curve; tested in HEK293T cells; further: read-out not given here; nearly all actives have a fitted effect of over 45% in size
HCMV antiviral – blocks human cytomegalovirus replication | HFF cells, HCMV-luciferase reporter, 72 h; stronger effect = lower value | activity change, negative = inhibition, % at 57.5 µM | 410,000 compounds, 4.5% hits; in the data active means activity change below about -60%; inconclusive means no clear call, values can overlap the other calls; inactive means above about -39%
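Compounds were evaluated in HFFs infected with an HCMV luciferase reporter virus (MOI 1 PFU/cell). Luciferase in lysates collected 72 h post infection served as the replication measure.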
HCV inh – inhibitors of hepatitis C virus infection. AID 651820. 340,000 compounds, 3.4% hits. Potency, µM (titrated, usually from 41.8 µM), hits mostly inhibitors. Huh7.5.1 HCVcc-Cre infection, luciferase reporter, 44 h; active means well fitted inhibition curve with a large enough effect; inconclusive means small, poorly fitted or top-dose-only effect, or another doubt; inactive means no such curve, though single readings can be large or run the other way
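Reporter virus HCVcc-Cre (~0.5 moi) infects cells exposed to compound; seeding density 1,000 cells/well with 4 h settling beforehand. Luminescence, 15 sec read, taken 44 h post-infection following a 15 min RT substrate incubation.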
Hits are given with their value; – = inactive; ? = inconclusive; · = not tested or not shown.

SMILES	Vaccinia Venus	VACV mCherry inh	FMDV antiviral	HCMV antiviral	HCV inh
CN1CCN(c2ncc3nc(-c4cccs4)c(=O)n(CCc4ccccc4)c3n2)CC1	·	·	–	·	·
Cc1ccc2oc(=O)c3cc(C(=O)N4CCN(c5ccccc5)CC4)sc3c2c1	–	–	–	–	·
Fc1cccc(-c2cc3nc4c(c(N5CCOCC5)n3n2)CCCC4)c1	–	–	–	–	3.5µM
Cc1ccc(-c2csc3nc(SCC(=O)Nc4ccc(Cl)c(C(=O)O)c4)[nH]c(=O)c23)cc1	·	·	–	–	–
COc1cc(C)c(CN2CCC(n3nccc3NC(=O)C3CC3)CC2)cc1C	–	–	–	–	–
COc1ccc2cc3cc(C(=O)NCCc4ccccc4)sc3nc2c1Cl	–	–	–	?	·
CC(C)N1C(=O)CC[C@@H](S(=O)(=O)c2ccccc2)[C@@H]1/C=C/c1ccccc1	·	·	·	–	·
COc1cc2[nH]c(=O)n(Cc3ccc(C(=O)NCCCN4CCN(C)CC4)cc3)c(=O)c2cc1OC	·	·	–	–	–
C[C@@H]1CCCCO[C@@H](CN(C)CC2CCCCC2)[C@@H](C)CN([C@H](C)CO)C(=O)c2cc(NS(=O)(=O)c3ccc(Cl)cc3)ccc2O1	10µM	?	–	-102	·
CCCNC(=O)COC(=O)c1ccccc1C(=O)c1ccc(Cl)c([N+](=O)[O-])c1	14µM	?	11µM	-113	?
CCOC(=O)c1cnc(N2CC2)nc1N	–	–	–	-68	–
O=C(CSCc1cnn(-c2ccccc2)c1-n1cccc1)NCc1ccccc1F	–	–	–	-75.8	·
Cc1cc(Cl)c(OCCCCNC(C)(C)C)c(Br)c1	·	·	·	·	10µM
COc1ccc(-c2cc(C#N)nc(Cl)n2)cc1	?	?	?	–	?
COc1ccc(C(O)c2nc(-c3cccc(NC(C)=O)c3)cs2)cc1 (stereo not drawn)	?	–	–	–	·
COc1cc2c(cc1OC)CN(Cc1ccccc1)CC2	–	?	–	–	–
COc1ccc(C2(CNC(=O)C(=O)Nc3ccc(C)c(Cl)c3)CCCC2)cc1OC	–	–	?	–	·
O=C(O)c1ccc(N=NNc2cccc([N+](=O)[O-])c2)cc1	–	?	–	–	–
CCN(CC)CCNc1ccc(C)c2sc3ccc(O)cc3c(=O)c12	?	?	–	-97	?
Cc1ccc(Cn2ncc3c(N4CCN(c5ccc(C)cc5)CC4)ncnc32)cc1	–	–	?	?	?
N#Cc1c2n(c3c(=O)n(Cc4ccccc4Cl)cnc13)CCCC2	·	·	–	–	11µM
CC(C)OCCCNC(=O)c1ccc(CSc2nc3cccnc3n2Cc2ccccc2)cc1	–	–	–	-98	·
COc1ccc(/C=C/c2ccc(=O)n(Cc3ccccc3)n2)cc1	–	–	–	–	?
COc1c(CC=C(C)C)c(O)cc2oc(=O)c3c4ccc(O)cc4oc3c12	–	–	–	·	4µM
Cc1cc(C(=O)CCl)c(C)n1CCc1ccccc1	–	–	28.2µM	-100.4	8.91µM
SMILES	Vaccinia Venus	VACV mCherry inh	FMDV antiviral	HCMV antiviral	HCV inh
O=C(COc1ccc([N+](=O)[O-])cc1)Nc1ccc(N2CCN(C(=O)c3ccco3)CC2)cc1	–	–	?	?	11µM
CCN(CC)CCn1c2c(c(SCC(=O)Nc3nc(C)cs3)nc1=O)CCCC2	–	–	–	-80.3	?
Cc1cccc(Cn2c(=O)n(CCc3ccccc3)c(=O)c3sc4ccccc4c32)c1	–	–	–	-95	·
Cc1cccc(-c2sc(Nc3ccccc3)n[n+]2-c2ccc(F)cc2)c1	–	–	–	–	–
Cc1cc(Br)cc2c(C(=O)Nc3c(C)n(C)n(-c4ccccc4)c3=O)cc(-c3cccs3)nc12	–	–	·	-63	?
COc1ccccc1CN1CCC(CNC(=O)c2cnn(-c3ccc(Cl)cc3)c2C2CCN(C(=O)OC(C)(C)C)CC2)CC1	–	?	–	-108	·
Cn1cccc1C(=O)N1CCC2(CCCN(c3ncccn3)C2)CC1	·	·	–	·	·
COc1ccccc1NC(=O)Cn1nc(-c2ccc(Cl)cc2)c2ccccc2c1=O	–	–	–	?	10µM
COc1cc(OC)c(C2=Nc3ccc(Br)cc3C(c3ccccc3)N2CC(=O)NN)cc1OC (stereo not drawn)	·	·	–	-67.6	–
CCOc1ccc2c(c1)sc(N)[n+]2Cc1cc(C)cc2cccnc12	–	?	?	–	?
Cc1cc(N2CCCC2=O)cc(C)c1S(=O)(=O)NCCOc1ccccc1	–	–	·	-77	?
O=C(Nc1ccc(CN2CCS(=O)(=O)CC2)cc1)c1ccccc1	·	·	–	–	–
COc1ccc(NS(=O)(=O)c2ccc(C)c(NC(=O)CNC(=O)c3ccco3)c2)cc1	–	–	–	–	–

Screening results: PubChem, National Center for Advancing Translational Sciences (NCATS)
